{"source": "PubChem BioAssay AID485346", "about": "(Sanford-Burnham Center for Chemical Genomics, 2010)", "note": "In all, about 330,000 compounds went through this assay and about 10,000 (3%) were called active. This excerpt belongs to a sample that is enriched for actives. A number with no mark means an inactive call.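 Rule for the calls: active = inhibition of at least 50% at 8 µM in the primary screen; inactive = the rest.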"}
{"target": "Protein Mdm4 (Homo sapiens) + E3 ubiquitin-protein ligase Mdm2 (Homo sapiens) (UniProt O15151+Q00987)", "sequence (O15151 whole entry, looked up)": "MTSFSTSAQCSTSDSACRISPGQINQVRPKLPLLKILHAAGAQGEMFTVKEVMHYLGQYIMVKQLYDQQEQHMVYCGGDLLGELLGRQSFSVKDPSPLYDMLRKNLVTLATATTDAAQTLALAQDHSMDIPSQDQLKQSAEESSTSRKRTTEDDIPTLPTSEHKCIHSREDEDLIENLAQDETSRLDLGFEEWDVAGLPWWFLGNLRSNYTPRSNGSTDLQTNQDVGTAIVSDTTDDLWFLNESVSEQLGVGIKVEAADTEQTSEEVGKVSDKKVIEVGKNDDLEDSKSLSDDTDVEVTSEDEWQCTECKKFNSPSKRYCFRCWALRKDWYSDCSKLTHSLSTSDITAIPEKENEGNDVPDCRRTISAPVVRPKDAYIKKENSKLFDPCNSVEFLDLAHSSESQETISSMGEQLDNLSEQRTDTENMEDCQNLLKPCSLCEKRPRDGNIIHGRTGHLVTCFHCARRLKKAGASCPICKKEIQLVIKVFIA", "sequence (Q00987 whole entry, looked up)": "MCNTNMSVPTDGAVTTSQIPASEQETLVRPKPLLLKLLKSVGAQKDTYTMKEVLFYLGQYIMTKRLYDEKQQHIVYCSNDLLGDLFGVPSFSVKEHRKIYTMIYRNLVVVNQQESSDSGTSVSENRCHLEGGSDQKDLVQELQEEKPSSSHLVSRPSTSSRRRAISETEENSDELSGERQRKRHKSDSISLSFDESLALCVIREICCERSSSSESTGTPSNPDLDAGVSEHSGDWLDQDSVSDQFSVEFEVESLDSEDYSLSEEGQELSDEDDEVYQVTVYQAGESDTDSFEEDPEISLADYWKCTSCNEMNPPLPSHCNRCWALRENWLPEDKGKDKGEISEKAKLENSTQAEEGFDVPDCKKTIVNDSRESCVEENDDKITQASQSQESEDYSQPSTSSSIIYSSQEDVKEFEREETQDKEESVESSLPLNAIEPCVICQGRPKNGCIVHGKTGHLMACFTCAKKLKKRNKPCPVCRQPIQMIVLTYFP", "assay": "inhibitors of human Mdm2-MdmX association, primary screen, cell-based, luminescence, split luciferase, SaOS-2, uHTS (AID 485346)", "settings": "SaOS-2 split-luciferase Mdm2/MdmX complementation, at 8 µM, hits give high values"}
{"smiles": "CCOc1ncccc1C(=O)Nc1ccc(S(=O)(=O)Nc2nc(C)cc(C)n2)cc1", "inhibition": "-16.7%"}
{"smiles": "Cc1cc(=O)n2nc(N3CCC(C(=O)Nc4c(F)c(F)c(F)c(F)c4F)CC3)sc2n1", "inhibition": "8.91%"}
{"smiles": "Cc1ccc(S(=O)(=O)c2nnn3c2nc(N2CCN(c4ccccn4)CC2)c2ccccc23)cc1", "inhibition": "10.2%"}
{"smiles": "N#Cc1ccc(C2=CC(=O)C[C@H](c3ccc(Cl)cc3)C2)cc1", "inhibition": "-22.1%"}
{"smiles": "CCCCC(c1nnnn1CS(=O)(=O)c1ccc(C)cc1)N1CCC(C(N)=O)CC1", "note": "(configuration not stated)", "inhibition": "20%"}
{"smiles": "O=C(NC(=S)Nc1ccc(Cl)cc1Cl)C1CC1", "inhibition": "-39.2%"}
{"smiles": "CC1(c2ccccc2)NC(=O)N(CC(=O)Nc2cc(Cl)ccc2N2CCOCC2)C1=O", "note": "(configuration not stated)", "inhibition": "6.67%"}
{"smiles": "Cc1cc(C)nc(SCC(=O)c2ccc(Cl)cc2)n1", "inhibition": "9.88%"}
{"smiles": "Cc1ccc(S(=O)(=O)N2CCN(C(=O)Cn3c(=O)cnc4ccccc43)CC2)c(C)c1", "inhibition": "12.2%"}
{"smiles": "O=C(Nc1cnn(Cc2ccc(Cl)cc2)c1)C1CCCC1", "inhibition": "20.2%"}
{"smiles": "CC(C)(O)C(=O)NN(C(=O)c1ccccc1)c1cccc(Br)c1", "inhibition": "-9.41%"}
{"smiles": "Cc1ccc(CC(=O)Nc2ccc(OC(F)F)c(Cl)c2)cc1C", "inhibition": "15.9%"}
{"smiles": "C=C(C)C(=O)Nc1cccc(C2=NOC3(C2)C[C@H](C(N)=O)N(C(=O)C(c2ccccc2)c2ccccc2)C3)c1", "note": "(some centres not stated)", "inhibition": "16.4%"}
{"smiles": "Nc1ccc(C(=O)NCc2ccccc2)cc1", "inhibition": "3.98%"}
{"smiles": "CCN(Cc1cc2cc(C)ccc2[nH]c1=O)S(=O)(=O)c1ccccc1", "inhibition": "22.4%"}
{"smiles": "CCCCCCC12CCC(C(=O)O)(CC1)CC2", "inhibition": "11.2%"}
{"smiles": "CN(NC(=O)c1ccccc1F)c1nc(C(F)(F)F)nc2ccccc12", "inhibition": "60.3% (active)"}
{"smiles": "CN(C)CCn1c2c(c(SCC(=O)Nc3ccccc3C(F)(F)F)nc1=O)CCCC2", "inhibition": "18.8%"}
{"smiles": "COc1cccc2sc(N(CCCN(C)C)C(=O)CCS(=O)(=O)c3ccccc3)nc12", "inhibition": "73.6% (active)"}
{"smiles": "Cc1ccc(C)c(NC(CC(=O)c2ccccc2)C(=O)OCC(=O)c2cccs2)c1", "note": "(configuration not stated)", "inhibition": "-9.67%"}
{"smiles": "Cc1cc(C)nc(N2CCC(C(=O)Nc3ccc4c(c3)OCCO4)CC2)n1", "inhibition": "15.6%"}
{"smiles": "CCC(C)c1ccc(NC(=S)N2CCCC2)cc1", "note": "(configuration not stated)", "inhibition": "17.9%"}
{"smiles": "Cc1ccc(-c2ccc(/C=C(\\C#N)C(N)=S)o2)c([N+](=O)[O-])c1", "inhibition": "-46.3%"}
{"smiles": "CC(Nc1nc(C(F)(F)F)nc2ccccc12)c1cccs1", "note": "(configuration not stated)", "inhibition": "69.6% (active)"}
{"smiles": "Cc1ccc(F)cc1S(=O)(=O)Nc1cccc(C(=O)N2CCCC(C(N)=O)C2)c1", "note": "(configuration not stated)", "inhibition": "17.8%"}
{"smiles": "CC[C@H]1CN2CCc3cc(OC)c(OC)cc3[C@@H]2C[C@@H]1C[C@H]1NCCc2cc(OC)c(OC)cc21", "inhibition": "91.7% (active)"}
{"smiles": "CN(C)CCCN(C(=O)c1ccc(S(=O)(=O)N2CCCCCC2)cc1)c1nc2ccc(Br)cc2s1", "inhibition": "70.8% (active)"}
{"smiles": "CCN(CC)C(=O)c1nc[nH]c1C(=O)N(C)Cc1ccccc1", "inhibition": "-2.16%"}
{"smiles": "O=C(c1ccc(-n2cnnn2)cc1)N1CCN(C(c2ccccc2)c2ccccc2)CC1", "inhibition": "12.3%"}
{"smiles": "CC(C)CN1CCNC(=O)C1CC(=O)N(C)CC1CCOCC1", "note": "(configuration not stated)", "inhibition": "11.5%"}
{"smiles": "CCN(CC)c1ccc(NC(=O)CCc2nnc3ccc(N4CCCCC4)nn23)c(C)c1", "inhibition": "15.3%"}
{"smiles": "COc1ccc(S(=O)(=O)N2CCOCC2)cc1NC(=O)CSc1cc(C)ccc1C", "inhibition": "9.92%"}
{"smiles": "CC(C)N1CCc2c(sc(NC(=O)Cc3ccccc3)c2C#N)C1", "inhibition": "-40.8%"}
{"smiles": "Cc1oc2c(c1C(=O)N1CCOCC1)C(=O)c1ccccc1C2=O", "inhibition": "53.6% (active)"}
{"smiles": "CCCCNc1c(-c2cccc(Sc3ccc(OC)cc3)c2)nc2ccccn12", "inhibition": "78.3% (active)"}
{"smiles": "c1csc(-c2nnc(COc3ccc4c(c3)OCO4)o2)c1", "inhibition": "-40.3%"}
{"smiles": "Cc1ccc2[nH]c3c(=O)n(Cc4ccccn4)cnc3c2c1", "inhibition": "7.52%"}
{"smiles": "O=C(CN1CCCSc2ccccc21)N1CCN(S(=O)(=O)c2ccccc2)CC1", "inhibition": "-4.66%"}
{"smiles": "CC1=NN(c2cccc(Cl)c2)C(=O)C12CC(C)=C(C)CS2", "note": "(configuration not stated)", "inhibition": "6.51%"}
{"smiles": "O=C(NCc1ccccc1)C1C(=O)N(Cc2ccccc2)C(=O)C1C1(O)CCCC1", "note": "(configuration not stated)", "inhibition": "13%"}
{"smiles": "COc1ccc(-c2c(C(C)=O)c(C)nc3sc4c(=O)n(-c5ccc(C)cc5)nnc4c23)cc1", "inhibition": "16.5%"}
{"smiles": "CN(C)c1nc(Nc2ccc(Cl)c(Cl)c2)nc(N(C)C)n1", "inhibition": "-14.8%"}
{"smiles": "C=CCC[C@H](Cc1ccc(F)cc1)C(=O)OC[C@@H](NC(=O)[C@@H](CC=C)CC(=O)N[C@H](CO)Cc1ccccc1)C(C)(C)C", "inhibition": "46.7%"}
{"smiles": "C[C@]12c3[nH]c4ccc(Cl)cc4c3CCN1C(=O)[C@@H](CC(=O)NCCCn1ccnc1)C[C@@H]2C(=O)N1CCOCC1", "inhibition": "4.12%"}
{"smiles": "COc1cc(N=Cc2c(O)[nH]c3ccccc23)cc(OC)c1OC", "inhibition": "80.2% (active)"}
{"smiles": "Cc1nnc(N/N=C/c2ccccn2)[nH]c1=O", "inhibition": "78.6% (active)"}
{"smiles": "CCOC(=O)NNC(=O)c1ccc(Cl)cc1", "inhibition": "9.31%"}
{"smiles": "COc1cccc(-n2c(SCC(=O)NC3CCCCC3)nc3n[nH]c(C)c3c2=N)c1", "inhibition": "53.3% (active)"}
{"smiles": "O=C(CSc1nncn1-c1cccnc1)N1CCOCC1", "inhibition": "-14.1%"}
{"smiles": "CSCCC(NS(=O)(=O)c1ccccc1F)C(=O)N1CC=C(c2ccccc2)CC1", "note": "(configuration not stated)", "inhibition": "-11.8%"}
{"smiles": "CC(OC(=O)c1cc2ccccc2o1)C(=O)Nc1ccc(N2CCOCC2)cc1", "note": "(configuration not stated)", "inhibition": "11.3%"}
{"smiles": "COC(=O)c1c(NC(=O)COc2ccc(Cl)cc2Cl)sc2c1CC(C)(C)NC2(C)C", "inhibition": "100% (active)"}
{"smiles": "COc1ccc(CCNC(=O)C2CCCN(S(=O)(=O)c3ccc(OC)cc3)C2)cc1", "note": "(configuration not stated)", "inhibition": "31.8%"}
{"smiles": "COC(=O)N(NC(=O)C(O)(C(C)C)C(C)C)c1ccccc1", "inhibition": "-17.3%"}
{"smiles": "COc1ccc(-c2ccc(Nc3ccc(S(=O)(=O)N4CCCC4)cc3)nn2)cc1OC", "inhibition": "57.4% (active)"}
{"smiles": "COc1ccc(NC(=O)CN(C)C(=O)c2cccc(S(=O)(=O)N3CCN(c4ccccc4)CC3)c2)cc1", "inhibition": "17%"}
{"smiles": "CCN1C(=O)/C(=C\\N2CCOCC2)SC1=S", "inhibition": "7.76%"}
